Each structure is given as a SMILES string. Activity calls are given as the source filed them. The calls were made as follows: active = hit-call score of the fitted dose curve at least 0.9, where 1 is the maximum; inactive = score below 0.9.

Read-out in assay [1]: Vascular cell adhesion molecule 1 (VCAM1), VCAM1 (gene 7412)
Description: BSK_4H_VCAM1: BioMAP Diversity Plus: 4H Assay for Vascular cell adhesion molecule 1 (VCAM1) Biomarker Activity (AID 2283033).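 Also: cell-surface VCAM-1 protein measured by ELISA.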 The note with it: primary human endothelial cells (HUVEC); actives raise or lower the signal. The method in brief:
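HUVEC, 24 h post-dose; VCAM-1 by ELISA. Bidirectional curve fit vs DMSO baseline. Parallel SRB total-protein stain (0.1% SRB after 10% TCA fixation, 560 nm) for cytotoxicity.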

Read-out in assay [2]: Interferon-gamma inducible Protein 10 (IP10), CXCL10 (gene 3627)
Description: BSK_BE3C_IP10: BioMAP Diversity Plus: BE3C Assay for Interferon-gamma inducible Protein 10 (IP10) Biomarker Activity (AID 2283034). The note with it: primary human bronchial epithelial cells; actives raise or lower the signal. The method in brief:
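ELISA readout of IP-10 in BE3C system: primary human bronchial epithelial cells, 24 h post-dosing; bidirectional curve fit vs DMSO baseline.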

Read-out in assay [3]: Monokine induced gamma interferon (MIG), CXCL9 (gene 4283)
Nature of the assay: BSK_BE3C_MIG: BioMAP Diversity Plus: BE3C Assay for Monokine induced gamma interferon (MIG) Biomarker Activity (AID 2283035).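 Also: MIG protein measured by ELISA in BE3C cultures after 24 h of dosing.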 The note with it: primary human bronchial epithelial cells; actives raise or lower the signal. Summed up:
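Dose cells (human primary bronchial epithelial), incubate 24 h, quantify MIG by ELISA, then fit concentration–response in both directions relative to DMSO control.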

Read-out in assay [4]: Transforming growth factor beta 1 (TGFb1), TGFB1 (gene 7040)
Description: BSK_BE3C_TGFb1: BioMAP Diversity Plus: BE3C Assay for Transforming growth factor beta 1 (TGFb1) Biomarker Activity (AID 2283036;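 also: TGF-b1 protein level measured by ELISA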). The note with it: primary human bronchial epithelial cells; actives raise or lower the signal. Summed up: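 Read-out: ELISA for TGF-b1 in primary human bronchial epithelial cultures, 24 h post-dose. Bidirectional curve fitting vs DMSO control; gain or loss of signal both scored.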

Read-out in assay [5]: Plasminogen activator inhibitor-1 (PAI1), SERPINE1 (gene 5054)
Description: BSK_BE3C_PAI1: BioMAP Diversity Plus: BE3C Assay for Plasminogen activator inhibitor-1 (PAI1) Biomarker Activity (AID 2283037). The note with it: primary human bronchial epithelial cells; actives raise or lower the signal. Summed up:
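ELISA read-out of PAI-1 from human bronchial epithelial primary cells, 24 h post-dosing; bidirectional curve fit vs DMSO baseline, gain or loss of signal scored.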

Read-out in assay [6]: urokinase plasminogen activator (uPA), PLAU (gene 5328)
Description: BSK_BE3C_uPA: BioMAP Diversity Plus: BE3C Assay for urokinase plasminogen activator (uPA) Biomarker Activity (AID 2283038).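 Also: uPA protein level quantified by ELISA in cell cultures; uPA read one day after compound addition.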 The note with it: primary human bronchial epithelial cells; actives raise or lower the signal. The method in brief: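 Using confluent primary human lung bronchial epithelial cultures, we dosed chemicals, waited 24 h, then ran a uPA ELISA, fitting bidirectionally against DMSO.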

Read-out in assay [7]: Urokinase-type plasminogen activator receptor (uPAR), PLAUR (gene 5329)
Nature of the assay: BSK_BE3C_uPAR: BioMAP Diversity Plus: BE3C Assay for Urokinase-type plasminogen activator receptor (uPAR) Biomarker Activity (AID 2283039).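 Also: uPAR protein level measured by ELISA on the cells; cells exposed to compound for one day before measurement.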 The note with it: primary human bronchial epithelial cells; actives raise or lower the signal. Summed up:
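ELISA readout of uPAR on human lung primary bronchial epithelial cells, 24 h post-dosing. Bidirectional curve fit relative to DMSO vehicle baseline; gain or loss of signal both scored.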

Read-out in assay [8]: Interleukin-6 (IL6), IL6 (gene 3569)
Description: BSK_CASM3C_IL6: BioMAP Diversity Plus: CASM3C Assay for Interleukin-6 (IL6) Biomarker Activity for (AID 2283040). The note with it: primary human coronary artery smooth muscle cells; actives raise or lower the signal.

Read-out in assay [9]: Tissue plasminogen activator (tPA), PLAT (gene 5327)
Description: BSK_BE3C_tPA: BioMAP Diversity Plus: BE3C Assay for Tissue plasminogen activator (tPA) Biomarker Activity (AID 2283041).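 Also: tPA level quantified by ELISA one day after compound addition.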 The note with it: primary human bronchial epithelial cells; actives raise or lower the signal. Summed up: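 ELISA read-out of tPA on human primary bronchial epithelial cells, 24 h post-dosing; bidirectional fit vs DMSO negative control/baseline.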

Read-out in assay [10]: Interleukin-8 (IL8), CXCL8 (gene 3576)
Nature of the assay: BSK_CASM3C_IL8: BioMAP Diversity Plus: CASM3C Assay for Interleukin-8 (IL8) Biomarker Activity (AID 2283042).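 Also: IL-8 protein level quantified by ELISA.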 The note with it: primary human coronary artery smooth muscle cells; actives raise or lower the signal.

Read-out in assay [11]: Human Leukocyte Antigen - DR isotype (HLADR), HLA-DRA (gene 3122)
Nature of the assay: BSK_CASM3C_HLADR: BioMAP Diversity Plus: CASM3C Assay for Human Leukocyte Antigen - DR isotype (HLADR) Biomarker Activity (AID 2283043).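 Also: cell-surface HLA-DR protein level quantified by ELISA.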 The note with it: primary human coronary artery smooth muscle cells; actives raise or lower the signal.

Read-out in assay [12]: Macrophage colony-stimulating factor (MCSF), CSF1 (gene 1435)
Description: BSK_CASM3C_MCSF: BioMAP Diversity Plus: CASM3C Assay for Macrophage colony-stimulating factor (MCSF) Biomarker Activity (AID 2283044).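 Also: M-CSF protein amount quantified by ELISA after 24 h exposure.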 The note with it: primary human coronary artery smooth muscle cells; actives raise or lower the signal.

Read-out in assay [13]: Low-density lipoprotein receptor (LDLR), LDLR (gene 3949)
Description: BSK_CASM3C_LDLR: BioMAP Diversity Plus: CASM3C Assay for Low-density lipoprotein receptor (LDLR) Biomarker Activity (AID 2283045).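 Also: LDLR protein level on the cell surface quantified by ELISA.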 The note with it: primary human coronary artery smooth muscle cells; actives raise or lower the signal.

Read-out in assay [14]: Monocyte Chemoattractant Protein-1 (MCP1), CCL2 (gene 6347)
Description: BSK_CASM3C_MCP1: BioMAP Diversity Plus: CASM3C Assay for Monocyte Chemoattractant Protein-1 (MCP1) Biomarker Activity (AID 2283046).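 Also: MCP-1 level quantified by ELISA 24 h after dosing.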 The note with it: primary human coronary artery smooth muscle cells; actives raise or lower the signal.

Assay [15] is described as follows: BSK_CASM3C_Proliferation: Cell Proliferation Assessment in the BioMAP Diversity Plus: CASM3C Assay (AID 2283047).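 Also: sulforhodamine B total protein stain as relative cell number at 560 nm; sub-confluent cells exposed 48 h before staining; fitted both ways against DMSO so gain or loss of cell number.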 The note with it: primary human coronary artery smooth muscle cells.
Read-out in assay [16]: Monokine induced gamma interferon (MIG), CXCL9 (gene 4283)
Nature of the assay: BSK_CASM3C_MIG: BioMAP Diversity Plus: CASM3C Assay for Monokine induced gamma interferon (MIG) Biomarker Activity (AID 2283048).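 Also: MIG protein level measured by ELISA.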 The note with it: primary human coronary artery smooth muscle cells; actives raise or lower the signal.

Read-out in assay [17]: serum amyloid A (SAA), SAA1 (gene 6288)
Description: BSK_CASM3C_SAA: BioMAP Diversity Plus: CASM3C Assay for serum amyloid A (SAA) Biomarker Activity (AID 2283049).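 Also: SAA protein level quantified by ELISA.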 The note with it: primary human coronary artery smooth muscle cells; actives raise or lower the signal.

A short description of assay [18]: BSK_CASM3C_SRB: Viability Assessment in the BioMAP Diversity Plus: CASM3C Assay (AID 2283050).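 Also: total protein by SRB staining as cytotoxicity measure in parallel cultures; cells exposed to compound for 24 h.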 The note with it: primary human coronary artery smooth muscle cells.
Read-out in assay [19]: Thrombomodulin, THBD (gene 7056)
Description: BSK_CASM3C_Thrombomodulin: BioMAP Diversity Plus: CASM3C Assay for Thrombomodulin Biomarker Activity (AID 2283051).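 Also: thrombomodulin protein level measured by ELISA 24 h after dosing.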 The note with it: primary human coronary artery smooth muscle cells; actives raise or lower the signal.

Read-out in assay [20]: Tissue Factor, F3 (gene 2152)
Nature of the assay: BSK_CASM3C_TissueFactor: BioMAP Diversity Plus: CASM3C Assay for Tissue Factor Biomarker Activity (AID 2283052).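 Also: cell surface tissue factor protein level read by ELISA.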 The note with it: primary human coronary artery smooth muscle cells; actives raise or lower the signal.

In the case of `CCCCC(CC)C(=O)O` (stereo not given), the result in [1], in assay [2], in [3], in [4], in assay [5] and in [6] was inactive. The outcome in assay [7], in [8], in [9], in assay [10], in assay [11] and in [12] was inactive. The result in [13], in assay [14], in assay [15], in assay [16], in [17] and in assay [18] was inactive. Further, the result in assay [19] and in assay [20] was inactive.

As for `COc1cc(OC)nc(NC(=O)NS(=O)(=O)Nc2ccccc2C(=O)N(C)C)n1`, the result in [1], in assay [2], in assay [3], in [4], in assay [5] and in assay [6] was inactive. Further, the result in assay [7], in assay [8], in assay [9], in assay [11], in assay [12] and in assay [13] was inactive. Further, the result in assay [14], in [15], in assay [16], in assay [17], in [18] and in [19] was inactive. The outcome in assay [20] was inactive. Besides, the AC50 (as a rule, the concentration at which the activity in the assay is half-maximal) in assay [10] is 22.4 nM (active).

As to `CCCCC=O`, the result in assay [1], in assay [2], in assay [3], in assay [4], in [5] and in assay [6] was inactive. For the same compound, the result in [7], in assay [8], in assay [9], in assay [10], in assay [11] and in [12] was inactive. In addition, the outcome in [13], in assay [14], in assay [15], in assay [16], in assay [17] and in assay [18] was inactive. Besides, the outcome in [19] and in assay [20] was inactive.

In the case of `CCCCCCCCCCCCCCC`, the outcome in assay [1], in assay [2], in [3], in assay [4], in [5] and in assay [6] was inactive. In addition, the outcome in assay [7], in assay [8], in assay [9], in [10], in assay [11] and in assay [12] was inactive. In addition, the outcome in [13], in assay [14], in assay [15], in [16], in assay [17] and in [18] was inactive. The result in assay [19] and in [20] was inactive.

As for `CC(=O)Nc1ccc(O)cc1`, the result in assay [1], in [2], in assay [3], in [4], in [5] and in assay [6] was inactive. In addition, the result in assay [7], in assay [8], in [9], in assay [10], in assay [11] and in assay [12] was inactive. For the same compound, the outcome in assay [13], in assay [14], in assay [15], in [16], in assay [17] and in assay [18] was inactive. Further, the outcome in assay [19] and in [20] was inactive.

`CC1=NN(c2ccccc2)C(=O)C1`: the outcome in [1], in [2], in [3], in assay [4], in assay [5] and in assay [6] was inactive. For the same compound, the result in assay [7], in [8], in assay [9], in assay [10], in [11] and in [12] was inactive. Also, the result in [13], in assay [14], in assay [15], in assay [16], in assay [17] and in assay [18] was inactive. Further, the result in assay [20] was inactive. Moreover, the AC50 in assay [19] is 9.62 µM (active).

The values above are taken from PubChem BioAssay (EPA / NIEHS).
